Here are results for 5 molecules from PubChem BioAssay.

Calls of active or inactive are those of the source.

Test [1] addresses Albumin (Bos taurus) (UniProt P02769). Put plainly: compounds binding labelled BSA control protein – biochemical, small-molecule microarray, Alexa647 label, 635/667 nm fluorescence, artefact control for SMM control protein annotation, profiling panel (AID 1118).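 Note: score merges 667 nm emission intensity and signal-to-noise per printed compound spot.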 The settings on record: BSA-A647 binding, fluorescence 635 nm, higher = more signal.
Test [2] is described as follows: probe aXIP binding to arrayed compounds – biochemical, NeuroSMM set, 635/667 nm fluorescence, primary screen (AID 1119).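 Note: probe is the protein aXip251-270 applied at 1 µg/mL to compound-printed slides; binding of probe to printed compounds measured as 667 nm fluorescence plus signal to noise.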 Conditions: small-molecule microarray, higher = more signal, called active from +8 up or from −8 down.
A short description of test [3]: probe aNOTCH3 binding on compound microarray – biochemical, small-molecule microarray, 635/667 nm fluorescence, primary screen (AID 1120).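 Note: probe is a biotin-tagged antibody raised against NOTCH3 rather than NOTCH3 protein; score merges spot fluorescence near 667 nm with spot signal to noise.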 Conditions: higher = more signal.
A short description of test [4]: probe aNOTCH2 binding on compound microarray – biochemical, small-molecule microarray, 635/667 nm fluorescence, primary screen (AID 1121).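 Note: score merges feature fluorescence read at 667 nm with its signal to noise.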 The settings on record: higher = more signal.
The target in test [5] is Carbonic anhydrase 2 (Homo sapiens) (UniProt P00918). The test is described as follows: compounds binding carbonic anhydrase 2 – biochemical, small-molecule microarray, Alexa647-labelled CAII, profiling panel (AID 1122). The settings on record: CAII-A647 binding fluorescence, higher = more signal.
Test [6] in a line: COS7 lysate on small-molecule microarray, probe aHis, 635 nm (AID 1123).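 Note: z-score combines 667nm fluorescence intensity with signal-to-noise per printed compound spot.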 The settings on record: COS7 cell lysate, fluorescence, higher = more signal.
The nature of test [7]: probe aLAP1 signal on lysate-treated microarray – cell lysate, small-molecule microarray, COS7 lysate, primary screen (AID 1124).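 Note: lysate comes from COS7 cells expressing LAP1 and is applied at 0.3 µg/mL; score merges spot fluorescence near 667 nm with signal-to-noise over triplicate slides.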 Conditions: probe aLAP1, fluorescence, higher = more signal.
In test [8] the test system is Sam68 (KHDRBS1). Put plainly: compounds binding KHDRBS1 protein – biochemical, small-molecule microarray, 635 nm fluorescence, primary screen (AID 1125).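 Note: score merges 667 nm channel intensity with signal to noise over triplicate slides.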 Conditions: higher = more signal.
Test [9] deals with Chordin-like protein 2 (CHRDL2). The test is described as follows: compounds binding chordin-like 2 – biochemical, small-molecule microarray, 635 nm fluorescence, primary screen (AID 1126).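 Note: printed compound slides probed with Chrdl2 protein at 4 µg/mL for 1 h at 4 C; score merges 667 nm emission intensity with signal to noise over three replicate slides.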 Conditions: fluorescence 635 nm, higher = more signal.
Test [10] concerns the target Concanavalin-A (Canavalia ensiformis) (UniProt P02866). The test is described as follows: compounds binding concanavalin A lectin – biochemical, small-molecule microarray, Alexa647 label, 635 nm, artefact control for SMM control protein annotation, primary screen (AID 1127).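 Note: z combines 667 nm emission intensity with signal-to-noise across three replicate slides.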 Conditions: ConA-A647 binding fluorescence, higher = more signal.
Test [11] can be described thus: compounds binding Alexa647 anti-His antibody – biochemical, small-molecule microarray, 635 nm fluorescence, artefact control for SMM control protein annotation, primary screen (AID 1128).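 Note: score merges feature fluorescence with signal-to-noise for each printed compound spot.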 Conditions: higher = more signal.
The subject of test [12] is Human papillomavirus type 1a E7 protein (residues 1-88). Put plainly: HPV1a E7 small-molecule binders, primary screen, biochemical, small-molecule microarray, residues 1-88, 635 nm (AID 1129). Conditions: small-molecule microarray binding, fluorescence 635 nm; higher = more signal.
Test [13] addresses Focal adhesion kinase 1 (Homo sapiens) (UniProt Q05397). The test is described as follows: PTK2 protein binding on printed compound slides – biochemical, small-molecule microarray, 635/667 nm fluorescence, BSA, DTT, primary screen (AID 1130).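 Note: composite of spot emission at 667 nm and signal to noise over triplicate slides.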 Conditions: 635 nm fluorescence, higher = more signal.
The subject of test [14] is Fibrinogen (Alexa647-labelled). The test is described as follows: Alexa647-fibrinogen binding to printed small molecules – biochemical, small-molecule microarray, 635/667 nm fluorescence, artefact control for SMM control-protein annotation, profiling panel (AID 1131).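 Note: z-score merges 667 nm fluorescence with per-spot signal-to-noise over triplicate slides.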 Conditions: fibrinogen-A647 binding fluorescence, higher = more signal.
For test [15], the target named is Follistatin (Homo sapiens) (UniProt P19883). The test is described as follows: FST protein binding to printed compounds – biochemical, small-molecule microarray, 635/667 nm fluorescence, primary screen (AID 1132). The settings on record: 635 nm fluorescence, higher = more signal.
Follistatin (Homo sapiens), sequence (P19883 whole entry, looked up): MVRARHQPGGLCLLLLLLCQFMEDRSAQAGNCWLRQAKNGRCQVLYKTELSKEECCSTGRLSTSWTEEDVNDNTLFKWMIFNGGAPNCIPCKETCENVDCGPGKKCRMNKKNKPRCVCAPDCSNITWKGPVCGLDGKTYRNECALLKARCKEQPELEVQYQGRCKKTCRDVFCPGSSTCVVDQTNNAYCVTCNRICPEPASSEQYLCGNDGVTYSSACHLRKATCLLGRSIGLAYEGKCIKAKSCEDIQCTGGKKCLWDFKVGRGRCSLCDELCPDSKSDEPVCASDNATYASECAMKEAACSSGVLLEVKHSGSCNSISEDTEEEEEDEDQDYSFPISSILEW
Test [16] deals with Fibroblast growth factor 2 (Homo sapiens) (UniProt P09038). Put plainly: basic fibroblast growth factor binding to printed compounds – biochemical, small-molecule microarray, 635/667 nm fluorescence, primary screen (AID 1133). Conditions: FGF2, fluorescence 635/667, higher = more signal.
Fibroblast growth factor 2 (Homo sapiens), sequence (P09038 whole entry, looked up): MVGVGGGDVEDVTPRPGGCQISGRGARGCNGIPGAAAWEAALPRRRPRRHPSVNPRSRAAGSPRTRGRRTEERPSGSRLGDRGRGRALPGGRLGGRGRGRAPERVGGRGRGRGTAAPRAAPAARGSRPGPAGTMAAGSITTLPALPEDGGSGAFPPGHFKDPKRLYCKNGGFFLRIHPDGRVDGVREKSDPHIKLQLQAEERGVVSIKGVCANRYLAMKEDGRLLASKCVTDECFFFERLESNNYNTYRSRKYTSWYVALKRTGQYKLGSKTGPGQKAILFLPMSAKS
A short description of test [17]: JC-1 mitochondrial potential readout, lung cancer cells – cell-based, A549, JC-1 fluorescence, basal, 24 h, 100 nL, profiling panel (AID 1138).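 Note: A549 lung adenocarcinoma cells under basal conditions with no added stimulus; test concentration not given here.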 Conditions: higher = more signal.
The subject of test [18] is Lefty1. The test is described as follows: Lefty1 protein binding to printed compounds – biochemical, small-molecule microarray, 635/667 nm fluorescence, primary screen (AID 1139). Conditions: fluorescence 635/667, higher = more signal.
For test [19], the system named is wheat germ agglutinin (Triticum aestivum), Alexa647-labelled. Put plainly: Alexa647-WGA lectin binding to printed small molecules – biochemical, small-molecule microarray, 635/667 nm fluorescence, artefact control for SMM control-protein annotation, profiling panel (AID 1140).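 Note: score merges 667 nm feature emission with signal to noise over triplicate slides.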 The settings on record: WGA-A647 binding, 635 nm fluorescence, higher = more signal.
Test [20] has as its target Luciferin 4-monooxygenase (Photinus pyralis) (UniProt P08659). The test is described as follows: inhibition of purified Photinus pyralis luciferase – biochemical, luminescence, purified enzyme, 2006 set, primary screen (AID 1141).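 Note: cell-free assay with purified firefly luciferase at 100 ng per well in PBS; test concentration not given here.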 The settings on record: purified firefly luciferase, SteadyGlo luminescence, 30 min; higher = more signal, called active from +8 up or from −8 down.

Concanavalin-A (Canavalia ensiformis), sequence (P02866 whole entry, looked up): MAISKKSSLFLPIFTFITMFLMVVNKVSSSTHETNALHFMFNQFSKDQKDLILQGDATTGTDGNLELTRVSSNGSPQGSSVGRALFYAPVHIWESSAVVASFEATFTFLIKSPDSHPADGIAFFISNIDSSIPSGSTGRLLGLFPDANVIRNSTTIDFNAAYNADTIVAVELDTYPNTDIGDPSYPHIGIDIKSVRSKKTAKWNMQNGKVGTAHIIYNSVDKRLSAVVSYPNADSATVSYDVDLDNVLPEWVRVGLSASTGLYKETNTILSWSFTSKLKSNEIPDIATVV
Albumin (Bos taurus), sequence (P02769 whole entry, looked up): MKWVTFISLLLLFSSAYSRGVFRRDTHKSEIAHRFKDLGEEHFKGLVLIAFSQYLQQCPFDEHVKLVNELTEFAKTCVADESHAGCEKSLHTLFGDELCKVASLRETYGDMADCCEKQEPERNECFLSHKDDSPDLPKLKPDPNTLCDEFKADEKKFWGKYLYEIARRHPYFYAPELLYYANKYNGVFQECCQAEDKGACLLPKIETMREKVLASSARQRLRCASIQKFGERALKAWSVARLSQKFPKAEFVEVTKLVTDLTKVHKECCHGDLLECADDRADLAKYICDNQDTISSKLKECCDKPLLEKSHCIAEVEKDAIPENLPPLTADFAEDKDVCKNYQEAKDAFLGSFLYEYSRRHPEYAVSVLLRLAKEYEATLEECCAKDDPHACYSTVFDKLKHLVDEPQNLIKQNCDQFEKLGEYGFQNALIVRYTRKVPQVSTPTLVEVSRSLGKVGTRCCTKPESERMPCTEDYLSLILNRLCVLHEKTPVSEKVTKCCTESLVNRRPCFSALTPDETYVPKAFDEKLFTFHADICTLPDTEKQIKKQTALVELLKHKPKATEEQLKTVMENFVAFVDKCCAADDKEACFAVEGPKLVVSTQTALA
Luciferin 4-monooxygenase (Photinus pyralis), sequence (P08659 whole entry, looked up): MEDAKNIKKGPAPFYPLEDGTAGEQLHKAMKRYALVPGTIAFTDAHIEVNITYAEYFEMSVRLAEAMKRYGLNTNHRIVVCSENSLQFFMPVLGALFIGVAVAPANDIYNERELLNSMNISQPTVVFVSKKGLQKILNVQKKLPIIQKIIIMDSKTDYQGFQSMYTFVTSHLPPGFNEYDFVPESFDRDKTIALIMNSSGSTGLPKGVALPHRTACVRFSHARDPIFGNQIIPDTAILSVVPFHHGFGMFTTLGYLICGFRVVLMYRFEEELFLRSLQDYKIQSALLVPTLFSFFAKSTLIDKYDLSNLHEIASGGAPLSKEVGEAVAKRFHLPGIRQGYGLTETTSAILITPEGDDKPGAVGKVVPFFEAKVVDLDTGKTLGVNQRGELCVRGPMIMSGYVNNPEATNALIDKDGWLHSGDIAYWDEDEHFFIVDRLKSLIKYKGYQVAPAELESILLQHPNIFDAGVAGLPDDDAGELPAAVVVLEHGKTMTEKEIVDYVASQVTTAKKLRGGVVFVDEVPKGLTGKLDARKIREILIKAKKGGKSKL
Focal adhesion kinase 1 (Homo sapiens), sequence (Q05397 whole entry, looked up): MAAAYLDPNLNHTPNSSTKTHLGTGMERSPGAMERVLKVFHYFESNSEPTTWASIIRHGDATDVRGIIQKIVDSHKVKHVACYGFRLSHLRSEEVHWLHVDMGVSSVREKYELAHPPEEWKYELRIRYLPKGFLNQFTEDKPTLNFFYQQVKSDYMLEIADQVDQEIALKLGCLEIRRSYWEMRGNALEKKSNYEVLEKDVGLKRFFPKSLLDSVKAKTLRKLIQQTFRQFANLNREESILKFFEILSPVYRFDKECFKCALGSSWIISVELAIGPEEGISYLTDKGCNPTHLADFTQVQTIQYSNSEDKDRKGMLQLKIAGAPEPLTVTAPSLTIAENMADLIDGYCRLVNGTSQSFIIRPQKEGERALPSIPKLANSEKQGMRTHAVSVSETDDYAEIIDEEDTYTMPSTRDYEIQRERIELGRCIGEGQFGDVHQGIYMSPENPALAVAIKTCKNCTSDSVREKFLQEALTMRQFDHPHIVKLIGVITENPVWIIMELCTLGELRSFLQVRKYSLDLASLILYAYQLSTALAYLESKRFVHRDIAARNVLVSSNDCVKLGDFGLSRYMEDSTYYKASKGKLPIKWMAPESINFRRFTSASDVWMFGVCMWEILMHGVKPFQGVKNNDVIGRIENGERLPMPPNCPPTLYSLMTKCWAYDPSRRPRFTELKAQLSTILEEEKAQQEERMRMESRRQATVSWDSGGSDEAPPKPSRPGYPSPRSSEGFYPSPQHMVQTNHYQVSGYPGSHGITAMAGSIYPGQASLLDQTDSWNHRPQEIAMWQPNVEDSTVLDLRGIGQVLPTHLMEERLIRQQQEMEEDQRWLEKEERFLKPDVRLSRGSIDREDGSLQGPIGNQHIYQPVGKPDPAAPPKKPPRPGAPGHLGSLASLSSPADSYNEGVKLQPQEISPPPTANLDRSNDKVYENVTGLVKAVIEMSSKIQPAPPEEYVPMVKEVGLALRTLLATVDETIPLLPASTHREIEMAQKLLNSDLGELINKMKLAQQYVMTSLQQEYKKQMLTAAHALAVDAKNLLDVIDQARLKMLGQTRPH

Take `CCOC(=O)[C@H](Cc1ccccc1)NC(=O)CCC1CC(OC(=O)NCc2ccc3c(c2)OCO3)CC2(CCCC(COC(=O)NCCOc3ccccc3)O2)O1` (stereo not given in full): the composite z-score is -0.245 in [1]; 0.0636 in test [3]; -0.034 in test [4]; 0.109 in test [5]; 1.52 in [6]; -0.252 in [7]. The composite z-score in test [8] is 1.29; in [9], 0.58; in test [10], 1.13; in test [11], 0.777; in test [12], 1.16; in test [13], -0.0176. Also, the composite z-score in [14] was found to be 0.96; in [15], 0.875; in test [16], 0.776; in test [18] it was 1.2; in test [19], 0.304. The composite Z-score in [2] was -0.344 (inactive). Also, the z-score is 1.37 in [17] and 0.289 (inactive) in test [20].

Regarding `CCOC(=O)[C@H](CC(C)C)NC(=O)CCC1CC(OC(=O)NCc2ccc3c(c2)OCO3)CC2(CCCC(COC(=O)NCCc3ccc(Cl)cc3)O2)O1` (stereo not given in full), the composite z-score was 0.619 in test [1]; 0.0116 in test [3]; -0.159 in test [4]; 0.232 in test [5]; 0.817 in [6]; 0.127 in [7]. For the same molecule, the composite z-score in test [8] is 1.11; in [9], 0.359; in test [10], -0.0326; in test [11], 0.141; in test [12] it was 0.653; in test [13], 0.0146. The composite z-score in [14] is -0.092; in test [15] it was 0.62; in test [16], 0.671; in [18], 1.14; in test [19] it was 0.669. Besides, the composite Z-score in test [2] is -0.232 (inactive). Also, the z-score in [17] was 0.387; in [20], 0.621 (inactive).

Consider `O=C1[C@H]2[C@H]3[C@H](O)[C@H](O)CC(=NOCc4ccccc4)[C@H]3CC[C@H]2C(=O)N1C1CCCCC1`, for which the composite z-score is 0.487 in test [1]; -0.0744 in [3]; -0.14 in test [4]; 0.505 in test [5]; 0.596 in [6]; -0.438 in [7]. Moreover, the composite z-score in test [8] is 0.734; in [9], 0.318; in [10] it was 0.921; in test [11] it was 0.992; in test [12], 0.944; in test [13] it was 0.041. Also, the composite z-score in test [14] is 1; in [15] it was 0.28; in [16] it was 0.479; in [18] it was 0.355; in test [19] it was 0.971. Also, the composite Z-score in test [2] is 0.447 (inactive). The z-score in test [17] was 0.436; in [20], 0.18 (inactive).

As to `CCOC(=O)CCN1C(=O)[C@H]2[C@H]3[C@H](O)[C@H](O)CC(=NO[C@@H]4O[C@H](CO)[C@@H](O)[C@H](O)[C@H]4O)[C@@H]3CC[C@H]2C1=O`, the composite z-score is 0.83 in [1]; 0.207 in test [3]; -0.0698 in test [4]; 0.381 in [5]; 0.279 in [6]; -0.0046 in test [7]. For the same molecule, the composite z-score in [8] was 1.3; in [9], 1.04; in [10] it was 0.322; in test [11], 0.818; in test [12] it was 1.12; in test [13] it was 0.118. For the same molecule, the composite z-score in test [14] was determined as 0.854; in test [15], 1.22; in test [16], 1.22; in [18], 1.4; in test [19], 0.829. In test [2], the composite Z-score is 0.397 (inactive). Further, the z-score in test [17] is -0.102; in test [20], -0.115 (inactive).

On to `CC(C)=CCCC(C)=CCON=C1C[C@@H](O)[C@@H](O)[C@@H]2[C@@H]3C(=O)N([C@@H](C)c4ccccc4)C(=O)[C@@H]3CC[C@@H]12`, for which the composite z-score in test [1] was 0.0686; in test [3] it was -0.0311; in [4] it was -0.0194; in [5], 0.043; in test [6], 0.157; in test [7], 0.0404. In addition, the composite z-score in test [8] worked out at 0.121; in test [9], 1.04; in test [10], 0.6; in test [11], 0.509; in [12], 0.499; in test [13], 0.276. In addition, the composite z-score is 0.297 in [14]; 0.462 in test [15]; 0.58 in test [16]; 0.6 in test [18]; 0.0833 in test [19]. Besides, the composite Z-score in [2] is -0.283 (inactive). Also, the z-score is -0.569 in [17] and 0.391 (inactive) in test [20].
